Inhibition data for 94 molecules are collected here from PubChem BioAssay AID652010 (The Scripps Research Institute Molecular Screening Center, 2013).

Structures are written as SMILES. The campaign covered roughly 370,000 compounds. About 4,100 (1.1%) were called active. Many of the other results were omitted from the sample, so actives are more common in it than they were. Values without a mark were called inactive.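 Rule for the calls: active = inhibition above the mean over all tested compounds plus 3 SD (cut at about 3.6% in these data); inactive = the rest.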

This assay in a line: relief of DAX-1 repression of SF-1 activity – cell-based, luminescence, SF-1 (NR5A1), full-length DAX-1, primary screen (AID 652010).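 Note: 0% = DAX-1 cells with DMSO and 100% = cells lacking DAX-1 with DMSO.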 Particulars: HEK293T StAR-luciferase reporter, SF-1/DAX-1 repression relief; at 6.8 µM; stronger effect = higher value. A general note: A reporter such as luciferase makes a cellular process visible.
In general, inhibition refers to the change of the read-out against control, counted positive when it falls. `CCCCSc1nnc(-c2ccc(NC(=O)CC)cc2)n1C`: the inhibition was -0.29%. For `COc1ccc2c(C(C)c3ccc(N)cc3)cn(C)c2c1` (centres undefined), the inhibition is 0.02%. The figure for `CCOc1cc(C(=S)N2CCOCC2)ccc1OS(=O)(=O)c1ccc(Br)cc1` is 0.06%; for `O=S(=O)(NCC1CCCO1)c1ccc2ccccc2c1` (centres undefined) it is -0.46%. The figure for `O=[N+]([O-])c1ccc(N/N=C2/CCCCC2c2ccccn2)c([N+](=O)[O-])c1` (centres undefined) is -0.26%. Consider `CCOc1ccc2cc(C#N)c(SCC(=O)OC)nc2c1`, for which the inhibition was 3.71% (active). As to `COc1ccc(C(C)(O)c2nc(-c3cc(F)cc(F)c3)cs2)cc1` (centres undefined), the inhibition is -0.31%. The figure for `COC(=O)c1ccc(CSc2nnc(NC(C)C)s2)cc1` is -0.08%; for `CCOc1ccc(S(=O)(=O)Nc2cccc(C(=O)NCC3(N4CCCCC4)CCCCC3)c2)cc1` it is 6.71% (active). The figure for `CC(C)CNC(=O)OCc1cn(Cc2ccc(F)cc2)nn1` is -0.13%. The figure for `COc1ccc(Cn2cc(COC(=O)N(C)Cc3ccccc3)nn2)cc1` is -0.67%; for `O=C(CCCCCn1c(=O)[nH]c2ccccc2c1=O)NCCc1c[nH]c2ccccc12` it is -0.81%; for `COc1cccc(C(=O)Nc2cc3c(cc2Br)OCCCO3)c1` it is 2.47%. `Nc1c(C(=O)Nc2ccc3c(c2)OCCO3)nnn1Cc1ccccc1`: the inhibition is 11.8% (active). The figure for `COc1ccc(CN(CCN2CCOCC2)C(=O)c2ccc(C)cc2)cc1OC` is 1.29%.

With `COC(=O)[C@@]12CCCCC=C1N(CCc1ccc(Cl)cc1)C(=O)[C@H]2CC(=O)NCc1ccc(OC)c(OC)c1`, the inhibition was -1.83%. On to `O=C(CSc1nc2c(c(=O)[nH]1)CCCC2)N1CCCCC1`, for which the inhibition was -0.21%.

As for `CN(CCNC(=O)c1cc2c(-c3ccccc3F)nn(C)c2s1)C1CCCCC1`, the inhibition is 0.74%. The figure for `N/C(=N\OC(=O)CC1CCCCC1)c1ccccc1` is -0.16%; for `CCCCNC(=O)C[C@H]1C(=O)N(Cc2ccc(OC)cc2)C2=CCCC[C@@]21C(=O)OCC` it is -0.74%; for `O=[N+]([O-])c1ccc2oc(-c3cccc(O)c3)nc2c1` it is 5.24% (active). The figure for `Cn1c(=O)c([N+](=O)[O-])c(Oc2ccccc2)c2ccccc21` is -1.48%. The figure for `CN(CCc1ccccc1)C(=O)Cn1nc(-c2ccccc2)ccc1=O` is -1.5%.

Take `COc1ccc(Nc2ncc(F)c(N3CCOCC3)n2)cc1`: the inhibition was 4.78% (active). As to `Cc1ccc(-n2c(COc3ccccc3)nnc2SCC(=O)Nc2ccc3c(c2)OCCO3)cc1`, the inhibition is -2.9%.

As for `C/C(=N/NC(=O)c1ccn(C)n1)c1ccncc1`, the inhibition was -0.02%. With `O=[N+]([O-])c1ccc2nc(-c3ccccn3)[nH]c2c1`, the inhibition was 3.65% (active).

As for `O=C(CC1C(=O)NCCN1Cc1ccc(-c2ccccc2)cc1)NCC1CCOCC1` (centres undefined), the inhibition is -0.29%. Take `CN1CCCc2nc(-c3ccccc3)ccc21`: the inhibition is 1.43%. `CSc1ccccc1NC(=O)c1cc(Cl)sc1Cl`: the inhibition is -0.22%. The figure for `O=C(Nc1ccc2nc3n(c(=O)c2c1)CCCC3)c1ccc(Cl)nc1` is -1.19%; for `CCOC(=O)c1ccc(NC(=O)c2ccc(NC(=O)C3CCCO3)cc2)cc1` (centres undefined) it is -1.16%. Take `Cc1cccc(-n2c(O)c(C=Nc3ccccc3N)c(=O)[nH]c2=O)c1`: the inhibition is 3.64% (active). Turning to `O=C(/C=C/c1ccccc1)Nc1nnc(SCC(=O)c2ccc3ccccc3c2)s1`, the inhibition is 0.17%.

For the molecule `COc1cc(NC(=O)C2CCCN(S(=O)(=O)c3ccc(C(C)(C)C)cc3)C2)cc(OC)c1` (centres undefined), the inhibition is 0.97%. The figure for `Nc1nc2cc(Cl)ccc2n1N` is 0.18%; for `O=C(CSc1nc2ccccc2nc1N1CCCCC1)N1CCN(S(=O)(=O)c2cccc([N+](=O)[O-])c2)CC1` it is 0.77%. The figure for `COc1ccc(NC(=O)CN2C(=O)CSc3ccc(S(=O)(=O)N4CCC(C)CC4)cc32)cc1` is -0.14%. The figure for `CC(=O)Nc1cccc(C(=O)OCC(=O)c2ccc3c(c2)OCO3)c1` is 13.7% (active); for `C/C(=N\NC(=O)c1ccccc1F)c1ccccn1` it is 6.14% (active). `COC(=O)[C@]12C[C@H](CC(=O)NCc3ccccc3)C(=O)N(CCc3ccc(OC)c(OC)c3)C1=C[C@H](C(C)(C)C)O[C@@H]2C`: the inhibition is -0.61%. As for `C=CCn1c(SCC(=O)Nc2ccc(NC(C)=O)cc2)nc2sc(C)c(C)c2c1=O`, the inhibition was 4.82% (active).

In the case of `COc1ccc(-c2ccc(CN3C(CC(C)C)C(=O)N(Cc4cn(CC5CCCCC5)nn4)CCS3(=O)=O)cc2)cc1` (centres undefined), the inhibition was 2.67%. With `O=C(CSc1nnc2ccccn12)c1ccccc1`, the inhibition is 4.08% (active).

Turning to `Cc1ccc(C2=CCN(C)C(=O)N2c2ccc(Cl)cc2)cc1`, the inhibition was -0.53%. On to `COc1ccc(S(=O)(=O)NCC(=O)NC2CC2)cc1OC`, for which the inhibition was -0.86%.

With `CC1(C(=O)Nc2cccc3c2CCCC3)CCN1C(=O)C1(c2ccccc2)CC1` (centres undefined), the inhibition is -0.73%. For `Cc1cc(NS(=O)(=O)c2ccc(NC(=O)CSc3nnc(-c4ccc(C(C)(C)C)cc4)n3Cc3ccco3)cc2)nc(C)n1`, the inhibition is 0.36%. Regarding `CCOC(=O)c1nc(-c2ccc3c(c2)OCO3)[nH]c1C`, the inhibition was 2.3%.

As to `COc1ccccc1OCc1nc2ccccc2s1`, the inhibition was 4.19% (active). The figure for `S=C1NC(c2ccccc2)=NCN1c1ccc(Br)cc1` is 0%; for `COc1cc(/C=C/CO)cc(OC)c1O[C@@H]1O[C@H](CO)[C@@H](O)[C@H](O)[C@H]1O` it is 0.72%. The figure for `CC(=O)Nc1ccc(OC[C@@H](O)CN2CCC(C(O)(c3ccccc3)c3ccccc3)CC2)cc1` is 0.02%. As to `COC(=O)C1=C(C)N(Cc2ccccc2C(F)(F)F)C(=NCc2ccc(OC)cc2)NC1c1cccc(C(F)(F)F)c1` (centres undefined), the inhibition was -2.23%. Consider `Clc1ccc(C(Cn2ccnc2)OCc2ccsc2Cl)c(Cl)c1` (centres undefined), for which the inhibition was -1.62%. As for `Cc1c(NC(=O)C(=O)N/N=C/c2cccs2)c(=O)n(-c2ccccc2)n1C`, the inhibition was 0.14%. The figure for `Cc1ccc(NC(=S)Nc2ncccc2C)c(C)c1` is 4.16% (active). Consider `Cc1ccc(CN2CCCCC(NC(=O)C3CCCCC3)C2=O)cc1` (centres undefined), for which the inhibition is -1.69%. `CCCCCCCCNS(=O)(=O)/C=C/c1cc(C)ccc1CNC(=O)OC(C)(C)C`: the inhibition is -1.91%. The figure for `COC(=O)[C@]12C[C@H](CC(=O)NCc3ccccc3)C(=O)N(Cc3ccccc3)C1=C[C@H](COCc1ccccc1)O[C@@H]2C` is -0.43%; for `O=C(CSc1nc2ccccc2n1Cc1ccccc1)NNC(=S)Nc1ccccc1` it is -1.17%; for `CS(=O)(=O)N(CC(=O)N/N=C/c1ccccn1)c1ccc(Oc2ccccc2)cc1` it is -0.11%. Consider `CCCCN1CCN(C(=O)c2ccc3c(c2)NC(=O)C(C)(C)O3)CC1`, for which the inhibition is 0.65%. The figure for `COCC(=O)N[C@@H]1C[C@@H]2O[C@@H](CO)CC[C@@H]2O[C@@H]1CCc1ccc(-c2ccccc2)cc1` is -0.14%; for `NNc1cccc(C=Cc2ccccc2)cc1=O` it is 4.11% (active).

`COc1cccc(NC(=O)C/C(C)=N/NC(=O)C2CCCCC2)c1`: the inhibition was -0.19%. With `O=C(NCc1ccccc1)[C@H]1CCCN1C(=O)[C@H]1CCCN1C(=O)N1CCOCC1`, the inhibition was 0.17%.

For the molecule `Cc1cc(Br)cn2c(Cc3ccccc3C(F)(F)F)c(-c3ccc(Cl)cc3)nc12`, the inhibition was -1.19%.

With `COc1cccc(-c2nc3cc(C)ccc3o2)c1`, the inhibition is 4.5% (active). With `Cc1ccc(-n2cc3ccc([N+](=O)[O-])cc3n2)cc1`, the inhibition is 4.78% (active). For the molecule `Cc1ccc(C(=O)Nc2ccn(C)n2)cc1`, the inhibition was 4.06% (active). The figure for `N#Cc1cccc(OC(=O)c2ccc3c(=O)n4c(nc3c2)CCC4)c1` is -0.02%; for `C/C(=N\Nc1nc2ccccc2[nH]1)c1cccs1` it is 3.55%. With `CC1(C)OC(=O)C2=C(CC(CCc3ccccc3)OC2c2ccc(Cl)cc2)O1` (centres undefined), the inhibition was -1.2%. Take `Cc1ccc(NS(=O)(=O)c2cc3c(cc2Br)NC(=O)CO3)cc1C`: the inhibition was -2.1%. The figure for `CC(=O)N1C[C@@H](CO)[C@@H](N(C)C(=O)C(C)(C)C)C[C@H]1c1ccccc1Br` is 0.98%; for `Cc1ccc(S(=O)(=O)N2C[C@H]3n4c(=O)ccc(=O)n4C[C@H](OC(=O)NC4CCCC4)[C@@]3(O)C2)cc1` it is -0.77%. On to `COC(=O)[C@]12C[C@H](CC(=O)NCCc3ccccc3OC)C(=O)N(Cc3ccccc3)C1=C[C@H](C(C)C)O[C@@H]2C1CC1`, for which the inhibition was 0.15%.

`O=C(CCS(=O)(=O)c1ccccc1)Nc1ccc(Cl)c(Cl)c1`: the inhibition was -0.2%. The figure for `COc1ccc(S[C@]2(C(=O)N(C)C)CC(=O)N(c3ccc(OC)cc3)[C@@H]2c2ccc(OC)cc2)cc1` is -0.46%; for `O=C(Nc1ccccc1)c1ccc2c(c1)OCCCO2` it is 14.7% (active). Turning to `Cc1ccc(C(=O)N/N=C/c2sc(=O)n(Cc3cccc(C(=O)O)c3)c2Cl)cc1`, the inhibition was -0.16%. For `COc1ccc(-c2onc(C)c2-c2ccc3c(c2)OCCO3)c(O)c1`, the inhibition is -0.75%. The figure for `O=C(CCc1ccccc1)Nc1ncc([N+](=O)[O-])s1` is 4.52% (active).

Consider `O=C(NCCc1csc(-c2ccccc2)n1)c1ccccc1F`, for which the inhibition is -1.18%. The figure for `O=S(=O)(c1cccs1)N1CCCc2nc(-c3ccc(Br)cc3)ccc21` is 0.56%.

`O=S(=O)(Nc1ccc2nc(N3CCOCC3)sc2c1)c1ccccc1`: the inhibition was 4.19% (active).

In the case of `CCOCCCNC(=O)c1cc2c(=O)n3ccccc3nc2s1`, the inhibition is 0.63%. The figure for `COc1ccc(CCC(=O)OCC(=O)Nc2ccc(C)c(S(=O)(=O)N(C)C)c2)cc1` is 1.11%. Take `C=CCN1[C@@H](Cc2ccccc2)COc2cccc(N3CCSCC3)c2S1(=O)=O`: the inhibition is 0.68%. The figure for `O=C(NNC(=S)NC1CCCCC1)c1ccccc1Cl` is 2.28%. The figure for `COc1ccc(-n2c(SCC(=O)Nc3ccc(C)c(Cl)c3)nc3ccccc3c2=O)cc1` is -1.67%; for `C=CCOC/C=C/C#CCN(CC=C)Cc1ccc(OC)cc1OC` it is -0.5%. Turning to `O=CN1CCN(C(=O)c2ccc(Br)o2)CC1`, the inhibition is -0.07%.
